The list is not random: actives were taken first. Their share in the collection is about 2.4%.
FEN1 inh – qHTS Assay for the Inhibitors of Human Flap endonuclease 1 (FEN1) | Potency, µM (highest dose often 114 µM), inactives show at the highest dose activity change, negative = inhibition, most hits filed as inhibitors | P39748 | Recombinant FEN1 flap cleavage, fluorescence, 15 min | AID 588795, 2011 | 0.35% of 390,000 active; also: % is scaled to controls: 0 for no effect and ±100 for the full control effect; nearly all actives have a fitted effect of over 65% in size
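Concentration–response screening of FEN1 (10 nM): 15 min compound preincubation at room temperature, reaction started with 50 nM substrate and read at 0 and 15 min. Corrected, normalized data were fitted by a four-parameter Hill equation.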
POLK inh – qHTS for Inhibitors of Polymerase Kappa. purified Pol kappa, fluorescent DNA synthesis assay, 10 min. Potency, µM (highest dose often 107 µM), for inactives: top-dose activity, negative = inhibition, actives largely listed as inhibitors. 0.53% of 400,000 active; also: % is scaled to controls: 0 for no effect and ±100 for the full control effect
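50 nM final substrate added after 15 min RT preincubation of 10 nM Pol kappa with compound; fluorescence read at 0 and 10 min.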
POLI inh – qHTS for Inhibitors of Polymerase Iota | DNA polymerase iota (Homo sapiens), Q9UNA4 | Pol iota fluorescent replication assay, 10 min | Potency, µM (series often up to 115 µM), without a hit: top-dose activity, negative = inhibition, most hits filed as inhibitors | 1% of 390,000 active
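Fluorescent replication assay read twice, at 0 min and 10 min after adding 50 nM (final) substrate. Enzyme (10 nM) and compounds were first incubated 15 min at room temperature; enzyme-free buffer wells were negative controls.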
Pol beta inh – qHTS Assay for Inhibitors of DNA Polymerase Beta | Pol beta primer extension/strand displacement, fluorescence kinetic | 1.3% of 340,000 active | P06746 | AID 485314, 2010 | Potency, µM (highest dose often 114 µM), for inactives: at the top dose activity change, negative = inhibition, usual class: inhibitors; also: % is scaled to controls: 0 for no effect and ±100 for the full control effect
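Human Pol beta at 10 nM; strand-displacement substrate 50 nM final. Compound exposure 15 min at room temperature before start, reaction 10 min at room temperature.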
POLH inh – qHTS for Inhibitors of Polymerase Eta; recombinant Pol eta, fluorescent DNA replication assay; Potency, µM (doses to about 114 µM), for the others: top-dose activity change, negative = inhibition, hits mostly inhibitors; 1.2% of 390,000 active; also: % is scaled to controls: 0 for no effect and ±100 for the full control effect
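Pol eta at 10 nM preincubated with compounds 15 min at room temperature; reaction started with fluorescent substrate (50 nM final) and read kinetically at 0 and 10 min.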
TDP1 block – qHTS Assay for Inhibitors of Tyrosyl-DNA Phosphodiesterase (TDP1); 0.28% of 350,000 active; recombinant TDP1, AlphaScreen DNA substrate cleavage; Potency, µM (highest dose often 130 µM), inactives show at the highest dose activity change, negative = inhibition, most hits filed as inhibitors; also: % is scaled to controls: 0 for no effect and ±100 for the full control effect; nearly all actives have a fitted effect of over 40% in size
Target sequence (Q9NUW8 whole entry, looked up): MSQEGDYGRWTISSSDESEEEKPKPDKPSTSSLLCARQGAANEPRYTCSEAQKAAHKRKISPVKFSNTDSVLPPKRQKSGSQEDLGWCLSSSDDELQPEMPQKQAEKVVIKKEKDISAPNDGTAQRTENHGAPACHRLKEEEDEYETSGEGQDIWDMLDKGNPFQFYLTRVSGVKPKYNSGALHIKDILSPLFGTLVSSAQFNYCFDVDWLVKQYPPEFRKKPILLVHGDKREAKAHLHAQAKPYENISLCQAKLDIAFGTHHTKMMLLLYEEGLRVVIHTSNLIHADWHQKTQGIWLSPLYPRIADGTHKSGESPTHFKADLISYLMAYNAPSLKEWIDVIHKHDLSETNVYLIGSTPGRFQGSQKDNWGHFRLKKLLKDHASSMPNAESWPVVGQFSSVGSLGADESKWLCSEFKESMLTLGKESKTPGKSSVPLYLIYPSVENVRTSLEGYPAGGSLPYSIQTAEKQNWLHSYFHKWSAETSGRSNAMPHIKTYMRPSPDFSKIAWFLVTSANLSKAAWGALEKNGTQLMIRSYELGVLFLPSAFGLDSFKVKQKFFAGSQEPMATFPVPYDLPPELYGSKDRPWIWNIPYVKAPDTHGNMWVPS
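Here, a 5' biotin and 3' phosphotyrosine-FITC DNA oligonucleotide reports Tdp1 activity: intact substrate bridges AlphaScreen beads, while cleavage leaves a 3' phosphate and drops signal. All incubations at room temperature.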
* marks the source's active call; other numbers are inactive results; ? = inconclusive; . = not tested or not shown; [ ] = dose if it differs, or a comment. Calls follow the shape of the dose curve; as a rule, active = well fitted curve in the direction sought with a large enough effect; inconclusive = small, poorly fitted or top-dose-only effect, or another doubt; inactive = no such curve, though single readings can be large; an effect the other way counts as inactive or inconclusive. Potency is read from the fitted curve at half-maximal effect.

SMILES	FEN1 inh	POLK inh	POLI inh	Pol beta inh	POLH inh	TDP1 block
COc1ccc(-c2cnc(C)o2)cc1S(=O)(=O)Nc1c(C)cc(C)cc1C	-12%	-2%[60.1 µM]	-6%	7%	-16%	-4%
O=C(/C=C/c1ccco1)NCC(=O)N/N=C/c1ccc([N+](=O)[O-])cc1	?	?	40µM*	?	45µM*	3%
Cc1cc2c(c(=O)o1)C(c1ccc([N+](=O)[O-])o1)C(C#N)=C(N)O2 (stereo unspecified)	?	79µM*	20µM*	?	-3%	.
CCCN(CCC)C(=O)Cn1c(=O)n(-c2cccc(OC)c2)c(=O)c2c3c(sc21)CCCC3	2%	6%	22%	9%	-13%	5%
COC1=CC(=O)c2ccccc2C1=O	10µM*	10%	14µM*	.	?	2%
CC(=O)Nc1ccc(C(=O)Nc2nc(-c3cccnc3)cs2)cc1	-4%	-17%	79%	-1%	13%	71µM*
CN1CCCc2cc(/C=C/c3ccnc4ccccc34)ccc21	?	1%	11%	.	.	.
C[C@@H]1OC(O[C@H]2[C@H](Oc3cc(O)c4c(=O)c(O)c(-c5ccc(O)cc5)oc4c3)O[C@H](CO)[C@@H](O)[C@@H]2O)[C@H](O)[C@H](O)[C@H]1O (stereo partly specified)	.	8%[60.1 µM]	.	.	.	4%
O=c1c(C(c2nnnn2C2CCCCC2)N2CCCCC2)coc2ccc(Cl)cc12 (stereo unspecified)	-7%	-9%	8%	100µM*	-13%	-6%
Nc1ccc(-c2nc3ccc(N)cc3s2)cc1	1%	0%	53%	-28%	-20%	.
C/C(=N\Nc1nc(-c2cc(C)ccc2C)cs1)c1cc2c(ccc3ccccc32)oc1=O	-10%	79µM*	?	?	-18%	12%
Cc1cccn2c(=O)c3cc(C(=O)NCCc4ccc(S(N)(=O)=O)cc4)n(C)c3nc12	-2%	-31%	-27%	?	79µM*	-13%
CCOc1ccccc1NC(=O)CN1CCCCCC1	3%	-9%	168%	15%	-19%	14µM*
O=C(CSc1nc(O)cc(=O)[nH]1)Nc1ccc2c(c1)CCC2	?	79µM*	16µM*	?	-17%	.
N#Cc1c(-c2ccc(F)cc2)cc(-c2ccccc2)nc1SCC(=O)NCC(=O)O	?	-12%	?	45µM*	-20%	.
Cc1ccc(NC(=O)CSc2ccc(-c3ccco3)nn2)cc1	-3%	-13%	56%	?	-8%	5%
O=C1CSc2nc3ccccc3n21	-1%	-16%	3%	0%	-4%	-2%
Cc1cc(C)c(S(=O)(=O)/N=C2\C=C(NS(=O)(=O)c3ccccc3)C(=O)c3ccccc32)c(C)c1	4%	1%	?	27%	-24%	.
CC(C)CN(CCNC(=O)c1cc(-c2ccc(Cl)s2)nc2ccccc12)CC(C)C	-12%	5%	3%	21%	-1%	0%
COc1ccc(CNc2ncnc3ccc(-c4ccoc4)cc23)c(OC)c1	.	-3%[60.1 µM]	.	.	.	.
COc1cccc(C2c3c(ncn(-c4ccccc4SC)c3=N)Oc3ccc4ccccc4c32)c1 (stereo unspecified)	.	.	.	.	.	5%
CCN(c1ccc(OC)cc1)S(=O)(=O)c1ccc2[nH]c3c(c2c1)CCCCC3	-22%	-16%	79µM*	20%	-10%	5%
CCN(CC)c1ccc(NS(=O)(=O)c2ccc(-c3coc(C)n3)cc2)c(C)c1	-20%	-5%[60.1 µM]	-13%	?	-13%	9%
Cc1sc2ncnc(NCc3ccco3)c2c1C	-6%	-28%	?	45µM*	?	.
COc1cc(/C=N/Nc2nc(-c3ccc(S(=O)(=O)N(C)C)cc3)cs2)ccc1O	?	0%	44%	-11%	-20%	7%
SMILES	FEN1 inh	POLK inh	POLI inh	Pol beta inh	POLH inh	TDP1 block
C#CCOCCOCCOCCNc1nc(N2CCN(C(=O)[C@H](Cc3ccc(O)cc3)n3cc([C@@H](N)CC(C)C)nn3)CC2)nc(N2CCN(C(=O)[C@H](Cc3cc4ccccc4[nH]3)n3cc([C@@H](N)CC(C)C)nn3)CC2)n1	-4%	-4%	?	35µM*	-19%	6%
O=C(O)c1ccc(S(=O)(=O)c2ccc3c(c2)C(=O)N(NC(=O)c2ccc(O)cc2)C3=O)cc1	0%	-9%	75%	28µM*	-4%	-1%
C=CCNS(=O)(=O)c1cc2c3c(c1)CCN3C(=O)CC2	?	79µM*	28µM*	1%	-4%	1%
CCc1cc2c(=O)c(-c3nc4ccccc4n3C)coc2c(CN2CCN(C)CC2)c1O	2%	1%	23%	28%	9%	50µM*
CCOc1ccc(Nc2c(S(=O)(=O)c3ccccc3)cnc3ccc(F)cc23)cc1	-2%	-7%	41%	-2%	-20%	4%
CCC(C)C(N)C(=O)NC(CC(N)=O)C(=O)NC(CC(C)C)C(=O)NC(CCCCN)C(=O)NC(C)C(=O)NC(CC(C)C)C(=O)NC(C)C(=O)NC(C)C(=O)NC(CC(C)C)C(=O)NC(C)C(=O)NC(CCCCN)C(=O)NC(CCCCN)C(=O)NC(C(=O)NC(CC(C)C)C(N)=O)C(C)CC (stereo unspecified)	.	-8%[60.1 µM]	.	.	.	13%
O=C(COC(=O)c1cccc(S(=O)(=O)N2CCc3ccccc32)c1)NCc1ccco1	-2%	-13%	-13%	0%	-19%	1%
COc1ccc(-n2c(=O)c3c4c(sc3n(CC(=O)Nc3cc(C)[nH]n3)c2=O)CCC4)c(OC)c1	-1%	0%	79µM*	-5%	-2%	-1%
CCn1cc2nc(SCC(=O)Nc3ccc(C)cc3C)n(Cc3ccc(C)cc3)c(=O)c2n1	-7%	-32%	21%	10µM*	79µM*	0%
CC(=O)Nc1cccc(S(=O)(=O)N2CCN(S(=O)(=O)c3ccc4c(c3)OCCO4)CC2)c1	.	.	.	.	.	-3%
CCOc1ccc(-c2nnc(SCc3nc4ccccc4[nH]3)n2N)cc1	5%	0%	?	50µM*	-6%	-9%
CSc1ccc(/C=C2\C=Cc3ccccc32)cc1	1%	-10%	21%	.	.	.
O=C(O)c1ccc([N+](=O)[O-])c2c1C(=O)c1ccccc1C2=O	-10%	-2%	-21%	.	-5%	.
COc1ccc2[nH]c(C(=O)N/N=C/c3ccc(OC)c(O)c3)cc2c1	-12%	?	31%	28µM*	?	.
CCc1ccc(NC(=O)CC2C(=O)N(c3ccc(Cl)cc3)C(=O)N2Cc2cccs2)cc1 (stereo unspecified)	16%	-2%	16%	-12%	-9%	3%
COc1ccc2c(c1)cc1c(=O)n(CC(=O)NCc3ccco3)nc(C)n12	-6%	-11%	16%	-1%	2%	2%
Cc1cnc(C=NNC(N)=S)c2cccc(N)c12	?	?	2.2µM*	.	5µM*	.
C=CCN1C(=O)C(Cc2ccc(Br)cc2)S/C1=N\N=C\c1ccco1 (stereo unspecified)	-3%	-32%	?	3%	8%	3%

Screening data from PubChem BioAssay.
